Structures are written as SMILES. Results filed as inconclusive are left out. Values without a mark were called inactive. Calls of active or inactive are those of the source. The call rests on the fitted dose curve; in most records, active means well fitted curve in the direction sought with a large enough effect in the repeat runs; inconclusive means weak or mixed curves; inactive means no such curve, though single readings can be large; an effect the other way counts as inactive or inconclusive.
On the % scale 0 is the no-effect control and ±100 the full control effect.

Test system in one assay: not listed separately
As to the kind of experiment: qHTS assay to identify small molecule antagonists of the androgen receptor (AR) signaling pathway using the MDA cell line - cell viability counter screen (AID 743041; further: nearly all actives have a fitted effect of over 45% in size). The settings on record: MDA-kb2 viability, CellTiter-Fluor, 16 h, cells co-treated with R1881 androgen agonist; series mostly up to 70.3 µM; viability change, negative = cytotoxic: at the top concentration. In a few lines: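 Cells were plated at 3,000 per well and left 5 h. Compounds in DMSO were then pinned in, followed by R1881. After 16 h at 37C, CellTiter-Fluor fluorescence gave viability.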
(In general: In qHTS, concentration-response curves come from the screen itself.)
`C[C@@H]1CN(c2c(F)c(N)c3c(=O)c(C(=O)O)cn(C4CC4)c3c2F)C[C@H](C)N1`: the “viability change, negative = cytotoxic” value was -7.75%.
On the same count and under the same terms, the result for `NNS(=O)(=O)c1ccc(Oc2ccc(S(=O)(=O)NN)cc2)cc1` reads 4.51%; that for `CCN(CC)C(=O)N(CC)CC`, 10.1%.
Same read-out and setting: the result for `CN1CCN(c2c(F)cc3c(=O)c(C(=O)O)cn4c3c2SCC4)CC1` reads -1.22%; that for `CC1(C)C(=O)N(Cl)C(=O)N1Br`, -0.0285%.
For the compound `Cc1c(N)cccc1N`, the “viability change, negative = cytotoxic” value was -3.96% [at 95 µM].
The same measure, in the same setting: in the case of `CC(=O)Nc1ccc(C)c(Cl)c1` it was 8.01%; in that of `CN(C)CCOc1ccccc1Cc1ccccc1`, -0.806%.
Still for that read-out and setting: in the case of `CC(C)C(=O)OCC(C)(C)C(O)C(C)C` (stereo not drawn) it was 7.4% [at 95 µM]; in that of `OCCN1CCN(CCO)CC1`, 3.67% [at 95 µM]; in that of `Cc1nnc(SCC2=C(C(=O)O)N3C(=O)[C@@H](NC(=O)Cn4cnnn4)[C@H]3SC2)s1`, 16.3%.
On the same count and under the same terms, in the case of `CS(=O)(=O)c1ccc([C@@H](O)[C@@H](CF)NC(=O)C(Cl)Cl)cc1` it was 0.0395% [at 32.5 µM]; in that of `CCCCC1CCC(=O)O1` (stereo not drawn), 2.07%.
With `NC/C=C/C(=O)O`, the “viability change, negative = cytotoxic” value is -4.48%.

For another assay, the target named is Androgen receptor (Homo sapiens) (UniProt P10275). In words: qHTS assay to identify small molecule antagonists of the androgen receptor (AR) signaling pathway using the MDA cell line (AID 743042; further: nearly all actives have a fitted effect of over 55% in size). The following applies: MDA-kb2 AR-luc, MMTV luciferase, R1881 antagonist, 16 h; series mostly up to 70.3 µM; activity change, negative = inhibition: at the top concentration. The gist of the method: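 Antagonist mode: compounds plus R1881 agonist added to MDA-kb2 AR-luc cells, incubated 16 h at 37C. Luciferase reporter luminescence quantified, with multiplexed CellTiter-Fluor readout for cell viability.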
Androgen receptor (Homo sapiens), sequence (P10275 whole entry, looked up): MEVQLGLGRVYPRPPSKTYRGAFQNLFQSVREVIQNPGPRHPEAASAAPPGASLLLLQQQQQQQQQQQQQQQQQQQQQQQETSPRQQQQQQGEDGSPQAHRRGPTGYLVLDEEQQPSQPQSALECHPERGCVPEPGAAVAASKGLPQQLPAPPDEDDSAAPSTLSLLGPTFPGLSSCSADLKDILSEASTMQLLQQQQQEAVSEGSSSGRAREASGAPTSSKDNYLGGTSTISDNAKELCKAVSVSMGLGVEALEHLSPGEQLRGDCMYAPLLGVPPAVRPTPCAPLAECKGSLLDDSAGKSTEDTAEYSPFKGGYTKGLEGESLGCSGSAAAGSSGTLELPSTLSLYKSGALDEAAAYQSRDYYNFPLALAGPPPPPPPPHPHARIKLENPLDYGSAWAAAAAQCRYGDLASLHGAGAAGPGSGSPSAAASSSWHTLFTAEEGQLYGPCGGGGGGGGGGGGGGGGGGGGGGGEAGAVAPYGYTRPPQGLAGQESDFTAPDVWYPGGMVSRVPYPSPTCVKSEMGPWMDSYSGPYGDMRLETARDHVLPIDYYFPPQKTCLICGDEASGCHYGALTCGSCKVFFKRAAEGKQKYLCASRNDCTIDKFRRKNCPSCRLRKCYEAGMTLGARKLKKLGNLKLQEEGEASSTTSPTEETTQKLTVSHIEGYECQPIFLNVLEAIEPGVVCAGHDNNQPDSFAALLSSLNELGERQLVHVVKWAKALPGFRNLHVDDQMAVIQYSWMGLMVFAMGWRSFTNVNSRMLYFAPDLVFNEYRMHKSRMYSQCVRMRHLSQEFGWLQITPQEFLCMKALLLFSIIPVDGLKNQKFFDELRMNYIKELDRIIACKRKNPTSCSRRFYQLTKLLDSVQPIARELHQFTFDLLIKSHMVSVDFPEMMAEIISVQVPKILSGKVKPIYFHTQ
Take `Cc1c(C(=O)NCCO)[n+](=O)c2ccccc2n1[O-]`: the “activity change, negative = inhibition” value is -1.21%.
Same read-out and setting: in the case of `Cc1cc(S(=O)(=O)O)c(N)cc1Cl` it was -16.2% [at 95 µM].
Same read-out and setting: in the case of `Cc1ccsc1C(=CCCN1CCC[C@@H](C(=O)O)C1)c1sccc1C` it was 0%.

Test system in another assay: not listed separately
In words: qHTS assay to identify small molecule antagonists of the thyroid receptor (TR) signaling pathway - cell viability counter screen (AID 743064). Further: nearly all actives have a fitted effect of over 50% in size. The settings on record: GH3.TRE-Luc viability, CellTiter-Fluor, 24 h; series mostly up to 70.3 µM; activity change, negative = cytotoxic: at the top concentration. The gist of the method: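 Rat GH3 pituitary tumor cells stably expressing two TR response elements driving luciferase were plated, rested 4 h, then dosed with library compounds and T3 (1 nM final). After 23.5 h at 37 °C, CellTiter-Fluor was added for 30 min and fluorescence recorded.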
On to `FC(F)(F)c1ccccc1`, for which the “activity change, negative = cytotoxic” value was 0.0573%.
The same measure, in the same setting: the result for `Cc1ccc([N+](=O)[O-])cc1Cl` reads 8.34% [at 95 µM].
With `NC(=O)Cc1cccc(C(=O)c2ccccc2)c1N`, the “activity change, negative = cytotoxic” value is -7.83%.
In the case of `COc1cc(C)ccc1C(C)C`, the “activity change, negative = cytotoxic” value was 0.0198%.
On to `CCOc1ccc(NC(N)=O)cc1`, for which the “activity change, negative = cytotoxic” value is 10.5%.
Regarding `C1CCOC1`, the “activity change, negative = cytotoxic” value was 4.74% [at 95 µM].
The same measure, in the same setting: the result for `C=C(C)C(=O)OCCOP(=O)(O)O` reads 6.54% [at 95 µM].
Regarding `C=Cc1ccccc1`, the Potency entry is “inactive”.
`CC/C=C\CCOC(=O)CCCCC`: the “activity change, negative = cytotoxic” value was 12.4%.
Still for that read-out and setting: the result for `CC1CN(c2ccccc2)NC1=O` (stereo not drawn) reads 5.88%; that for `Cc1c(C(=O)NCCO)[n+](=O)c2ccccc2n1[O-]`, -0.283%.
The same measure, in the same setting: in the case of `Cc1cc(S(=O)(=O)O)c(N)cc1Cl` it was -0.392% [at 95 µM]; in that of `NC1=NCC2c3ccccc3Cc3ccccc3N12` (stereo not drawn), 10.8%; in that of `CCc1nnc(NS(=O)(=O)c2ccc(N)cc2)s1`, -7.23%.
Still for that read-out and setting: the result for `COc1ccc(Nc2ccc(OC)cc2)cc1` reads -4.95% [at 95 µM]; that for `O=C(O[C@@H](C(=O)O)[C@@H](OC(=O)c1ccccc1)C(=O)O)c1ccccc1`, 4.23% [at 95 µM].
Consider `CCCCC(=O)O[C@]1(C(=O)CO)[C@H](C)C[C@H]2[C@@H]3CCC4=CC(=O)C=C[C@]4(C)[C@@]3(F)[C@@H](O)C[C@@]21C`, for which the “activity change, negative = cytotoxic” value was 6.94%.
The same measure, in the same setting: in the case of `C[C@@H]1CN(c2c(F)c(N)c3c(=O)c(C(=O)O)cn(C4CC4)c3c2F)C[C@H](C)N1` it was -10%; in that of `NNS(=O)(=O)c1ccc(Oc2ccc(S(=O)(=O)NN)cc2)cc1`, -0.394%; in that of `CCN(CC)C(=O)N(CC)CC`, 14.3%.
On the same count and under the same terms, in the case of `Cc1ccsc1C(=CCCN1CCC[C@@H](C(=O)O)C1)c1sccc1C` it was 29.3%; in that of `CN1CCN(c2c(F)cc3c(=O)c(C(=O)O)cn4c3c2SCC4)CC1`, 2.32%.
As to `CC(C)(C)C1CCCCC1=O` (stereo not drawn), the “activity change, negative = cytotoxic” value was 6.06%.
On the same count and under the same terms, the result for `CC1(C)C(=O)N(Cl)C(=O)N1Br` reads -6.22%; that for `Cc1c(N)cccc1N`, 3.83% [at 95 µM]; that for `CC(=O)Nc1ccc(C)c(Cl)c1`, 6.29%.
On the same count and under the same terms, the result for `OCCN1CCN(CCO)CC1` reads 0% [at 95 µM]; that for `Cc1nnc(SCC2=C(C(=O)O)N3C(=O)[C@@H](NC(=O)Cn4cnnn4)[C@H]3SC2)s1`, 12%; that for `CS(=O)(=O)c1ccc([C@@H](O)[C@@H](CF)NC(=O)C(Cl)Cl)cc1`, -11.2% [at 32.5 µM].
Still for that read-out and setting: the result for `CCCCC1CCC(=O)O1` (stereo not drawn) reads 4.96%; that for `NC/C=C/C(=O)O`, 10.4%.

These data come from PubChem BioAssay (Tox21).
